Laboratory results: the supplement of paper PMC10849652
The full data set covers some 7,900 targets. This sample favours those with a hit. About 0.6% of all pairs of compound and target were hits. Unmarked numbers belong to inactive results.

Key:
Assay in all cases: log2 fold change, soluble protein after heating vs DMSO (PISA); higher = thermal stabilisation; K562 cells, 10 uM, 30 min; active = over 0.2 and 3.5 SD of the protein, either way, in both replicates (recomputed)
[1] = compound: CS(=O)(=O)c1ccc(-c2cnc(N)c(C(=O)Nc3ccccc3)n2)cc1
Summary of the method: (§1)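 Aliquots of K562 cells (2×10^6 cells/mL) treated with 10 μM compound for 30 min were heated for 3 min over 48°C-58°C. After pooling and extraction in PBS with 0.5% NP-40 at 4°C, soluble protein from a 21,000xg, 90 min spin was quantified by TMTpro 16plex LC-MS/MS with channel sums equalised. Thermal stability is expressed against control samples, from duplicates, as a log2 fold change.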

crizotinib = compound: C[C@@H](Oc1cc(-c2cnn(C3CCNCC3)c2)cnc1N)c1c(Cl)ccc(F)c1Cl [crizotinib]
Summary of the method: as §1

[2] = compound: C[C@@H]1COCCN1C2=NC(=NC(=C2)C3(CC3)S(=O)(=O)C)C4=C5C=CNC5=CC=C4
Summary of the method: as §1

[3] = compound: C[C@H](C1=CC=C(C=C1)C(=O)NC2=C3C=CNC3=NC=C2)N
Summary of the method: as §1

duvelisib = compound: C[C@H](Nc1ncnc2nc[nH]c12)c1cc2cccc(Cl)c2c(=O)n1-c1ccccc1 [duvelisib]
Summary of the method: as §1

gandotinib = compound: Cc1cc(Nc2cc(CN3CCOCC3)c3nc(C)c(Cc4ccc(Cl)cc4F)n3n2)n[nH]1 [gandotinib]
Summary of the method: as §1

tozasertib = compound: Cc1cc(Nc2cc(N3CCN(C)CC3)nc(Sc3ccc(NC(=O)C4CC4)cc3)n2)n[nH]1 [tozasertib]
Summary of the method: as §1

[4] = compound: Cc1cc(SCc2sc(-c3ccc(C(F)(F)F)cc3)nc2C)ccc1OCC(=O)O
Summary of the method: as §1

doramapimod = compound: Cc1ccc(-n2nc(C(C)(C)C)cc2NC(=O)Nc2ccc(OCCN3CCOCC3)c3ccccc23)cc1 [doramapimod]
Summary of the method: as §1

ispinesib = compound: Cc1ccc(C(=O)N(CCCN)[C@@H](c2nc3cc(Cl)ccc3c(=O)n2Cc2ccccc2)C(C)C)cc1 [ispinesib]
Summary of the method: as §1

bafetinib = compound: Cc1ccc(NC(=O)c2ccc(CN3CC[C@H](N(C)C)C3)c(C(F)(F)F)c2)cc1Nc1nccc(-c2cncnc2)n1 [bafetinib]
Summary of the method: as §1

[5] = compound: Cc1cccc(CC(=O)N2CCc3c2ccc(-c2cn(C)c4ncnc(N)c24)c3F)n1
Summary of the method: as §1

nilotinib = compound: Cc1cn(-c2cc(NC(=O)c3ccc(C)c(Nc4nccc(-c5cccnc5)n4)c3)cc(C(F)(F)F)c2)cn1 [nilotinib]
Summary of the method: as §1

[6] = compound: Cc1nc(Nc2n[nH]c3c2CN(C(=O)N[C@H](CN(C)C)c2ccccc2)C3(C)C)c2sccc2n1
Summary of the method: as §1

dasatinib = compound: Cc1nc(Nc2ncc(C(=O)Nc3c(C)cccc3Cl)s2)cc(N2CCN(CCO)CC2)n1 [dasatinib]
Summary of the method: as §1

[7] = compound: Cc1ncc(-c2ccnc(Nc3ccc(S(C)(=O)=O)cc3)n2)n1C(C)C
Summary of the method: as §1

[8] = compound: Cn1cc(-c2ccc3c(c2)CCN3C(=O)Cc2cccc(C(F)(F)F)c2)c2c(N)ncnc21
Summary of the method: as §1

[9] = compound: Cn1cc(-c2ccc3nnc(C(F)(F)c4ccc5ncccc5c4)n3n2)cn1
Summary of the method: as §1

tipifarnib = compound: Cn1cncc1[C@@](N)(c1ccc(Cl)cc1)c1ccc2c(c1)c(-c1cccc(Cl)c1)cc(=O)n2C [tipifarnib]
Summary of the method: as §1

mubritinib = compound: FC(F)(F)c1ccc(/C=C/c2nc(COc3ccc(CCCCn4ccnn4)cc3)co2)cc1 [mubritinib]
Summary of the method: as §1

UniProt Q9Y5K5, sequence (Q9Y5K5 whole entry, looked up): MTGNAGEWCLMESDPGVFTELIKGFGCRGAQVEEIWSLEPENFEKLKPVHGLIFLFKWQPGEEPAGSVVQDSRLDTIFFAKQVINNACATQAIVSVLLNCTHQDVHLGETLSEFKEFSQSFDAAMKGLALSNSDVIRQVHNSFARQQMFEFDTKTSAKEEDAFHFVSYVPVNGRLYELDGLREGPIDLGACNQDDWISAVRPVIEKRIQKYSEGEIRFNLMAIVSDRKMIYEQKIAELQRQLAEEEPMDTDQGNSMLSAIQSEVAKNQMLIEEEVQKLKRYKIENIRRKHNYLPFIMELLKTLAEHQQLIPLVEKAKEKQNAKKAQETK
UniProt Q9NX61, sequence (Q9NX61 whole entry, looked up): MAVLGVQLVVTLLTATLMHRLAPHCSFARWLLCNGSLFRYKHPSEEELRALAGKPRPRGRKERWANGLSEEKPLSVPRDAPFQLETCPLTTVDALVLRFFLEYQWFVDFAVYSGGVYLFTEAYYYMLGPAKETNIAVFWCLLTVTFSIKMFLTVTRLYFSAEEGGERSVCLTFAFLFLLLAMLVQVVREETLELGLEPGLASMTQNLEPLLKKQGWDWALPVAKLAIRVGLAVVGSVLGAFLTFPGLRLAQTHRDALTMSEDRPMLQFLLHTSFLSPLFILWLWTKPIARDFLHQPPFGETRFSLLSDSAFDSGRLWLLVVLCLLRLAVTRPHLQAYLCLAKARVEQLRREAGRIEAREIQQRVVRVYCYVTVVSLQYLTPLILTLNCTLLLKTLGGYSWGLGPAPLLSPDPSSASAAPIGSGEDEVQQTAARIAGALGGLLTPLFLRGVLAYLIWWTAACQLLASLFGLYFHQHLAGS
UniProt Q96LJ8, sequence (Q96LJ8 whole entry, looked up): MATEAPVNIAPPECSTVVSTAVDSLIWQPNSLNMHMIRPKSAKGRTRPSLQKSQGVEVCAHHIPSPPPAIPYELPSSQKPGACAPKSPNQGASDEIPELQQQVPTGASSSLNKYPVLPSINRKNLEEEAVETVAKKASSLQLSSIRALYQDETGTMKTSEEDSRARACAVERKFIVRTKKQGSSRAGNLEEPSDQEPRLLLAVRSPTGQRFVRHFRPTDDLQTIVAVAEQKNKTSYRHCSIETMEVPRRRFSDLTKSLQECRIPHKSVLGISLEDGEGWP
UniProt P49754, sequence (P49754 whole entry, looked up): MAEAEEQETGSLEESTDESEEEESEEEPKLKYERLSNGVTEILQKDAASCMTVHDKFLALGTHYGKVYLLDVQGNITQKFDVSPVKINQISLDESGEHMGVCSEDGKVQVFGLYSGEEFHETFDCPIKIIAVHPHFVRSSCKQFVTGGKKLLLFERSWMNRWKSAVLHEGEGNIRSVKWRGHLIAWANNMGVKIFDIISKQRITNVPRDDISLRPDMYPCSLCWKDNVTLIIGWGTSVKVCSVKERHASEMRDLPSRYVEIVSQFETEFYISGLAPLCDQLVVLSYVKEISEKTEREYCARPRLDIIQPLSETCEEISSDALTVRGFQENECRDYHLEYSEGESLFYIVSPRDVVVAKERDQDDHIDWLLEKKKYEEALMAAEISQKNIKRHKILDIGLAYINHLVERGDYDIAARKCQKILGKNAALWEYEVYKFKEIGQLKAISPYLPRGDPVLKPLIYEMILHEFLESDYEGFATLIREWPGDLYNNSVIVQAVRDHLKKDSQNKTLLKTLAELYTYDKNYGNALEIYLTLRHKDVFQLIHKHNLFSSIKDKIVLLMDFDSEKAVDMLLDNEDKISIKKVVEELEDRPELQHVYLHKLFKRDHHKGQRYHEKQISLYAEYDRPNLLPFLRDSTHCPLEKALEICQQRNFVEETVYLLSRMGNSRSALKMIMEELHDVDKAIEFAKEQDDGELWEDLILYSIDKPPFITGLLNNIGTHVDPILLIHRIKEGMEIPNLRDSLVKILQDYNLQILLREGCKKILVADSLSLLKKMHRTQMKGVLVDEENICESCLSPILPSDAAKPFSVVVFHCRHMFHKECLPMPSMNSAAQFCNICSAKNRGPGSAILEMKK
UniProt O60784, sequence (O60784 whole entry, looked up): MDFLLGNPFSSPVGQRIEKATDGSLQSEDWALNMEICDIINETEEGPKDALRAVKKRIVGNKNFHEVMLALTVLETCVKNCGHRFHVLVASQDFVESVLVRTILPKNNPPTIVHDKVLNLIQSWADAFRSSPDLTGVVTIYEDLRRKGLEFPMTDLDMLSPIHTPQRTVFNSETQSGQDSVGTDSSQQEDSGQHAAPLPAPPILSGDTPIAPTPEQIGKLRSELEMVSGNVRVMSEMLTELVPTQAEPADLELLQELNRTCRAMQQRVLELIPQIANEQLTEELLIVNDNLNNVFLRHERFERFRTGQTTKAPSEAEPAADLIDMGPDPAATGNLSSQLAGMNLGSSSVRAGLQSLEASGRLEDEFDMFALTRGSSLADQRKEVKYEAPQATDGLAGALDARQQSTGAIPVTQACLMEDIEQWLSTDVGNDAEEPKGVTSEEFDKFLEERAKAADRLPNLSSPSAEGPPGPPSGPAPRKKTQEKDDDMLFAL
UniProt Q9P0T7, sequence (Q9P0T7 whole entry, looked up): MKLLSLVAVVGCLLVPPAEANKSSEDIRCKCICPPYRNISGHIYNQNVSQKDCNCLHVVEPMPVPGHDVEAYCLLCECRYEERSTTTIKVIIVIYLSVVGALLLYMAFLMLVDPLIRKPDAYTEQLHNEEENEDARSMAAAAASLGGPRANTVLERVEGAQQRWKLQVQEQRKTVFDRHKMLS
UniProt Q6BDS2, sequence (Q6BDS2 whole entry, looked up): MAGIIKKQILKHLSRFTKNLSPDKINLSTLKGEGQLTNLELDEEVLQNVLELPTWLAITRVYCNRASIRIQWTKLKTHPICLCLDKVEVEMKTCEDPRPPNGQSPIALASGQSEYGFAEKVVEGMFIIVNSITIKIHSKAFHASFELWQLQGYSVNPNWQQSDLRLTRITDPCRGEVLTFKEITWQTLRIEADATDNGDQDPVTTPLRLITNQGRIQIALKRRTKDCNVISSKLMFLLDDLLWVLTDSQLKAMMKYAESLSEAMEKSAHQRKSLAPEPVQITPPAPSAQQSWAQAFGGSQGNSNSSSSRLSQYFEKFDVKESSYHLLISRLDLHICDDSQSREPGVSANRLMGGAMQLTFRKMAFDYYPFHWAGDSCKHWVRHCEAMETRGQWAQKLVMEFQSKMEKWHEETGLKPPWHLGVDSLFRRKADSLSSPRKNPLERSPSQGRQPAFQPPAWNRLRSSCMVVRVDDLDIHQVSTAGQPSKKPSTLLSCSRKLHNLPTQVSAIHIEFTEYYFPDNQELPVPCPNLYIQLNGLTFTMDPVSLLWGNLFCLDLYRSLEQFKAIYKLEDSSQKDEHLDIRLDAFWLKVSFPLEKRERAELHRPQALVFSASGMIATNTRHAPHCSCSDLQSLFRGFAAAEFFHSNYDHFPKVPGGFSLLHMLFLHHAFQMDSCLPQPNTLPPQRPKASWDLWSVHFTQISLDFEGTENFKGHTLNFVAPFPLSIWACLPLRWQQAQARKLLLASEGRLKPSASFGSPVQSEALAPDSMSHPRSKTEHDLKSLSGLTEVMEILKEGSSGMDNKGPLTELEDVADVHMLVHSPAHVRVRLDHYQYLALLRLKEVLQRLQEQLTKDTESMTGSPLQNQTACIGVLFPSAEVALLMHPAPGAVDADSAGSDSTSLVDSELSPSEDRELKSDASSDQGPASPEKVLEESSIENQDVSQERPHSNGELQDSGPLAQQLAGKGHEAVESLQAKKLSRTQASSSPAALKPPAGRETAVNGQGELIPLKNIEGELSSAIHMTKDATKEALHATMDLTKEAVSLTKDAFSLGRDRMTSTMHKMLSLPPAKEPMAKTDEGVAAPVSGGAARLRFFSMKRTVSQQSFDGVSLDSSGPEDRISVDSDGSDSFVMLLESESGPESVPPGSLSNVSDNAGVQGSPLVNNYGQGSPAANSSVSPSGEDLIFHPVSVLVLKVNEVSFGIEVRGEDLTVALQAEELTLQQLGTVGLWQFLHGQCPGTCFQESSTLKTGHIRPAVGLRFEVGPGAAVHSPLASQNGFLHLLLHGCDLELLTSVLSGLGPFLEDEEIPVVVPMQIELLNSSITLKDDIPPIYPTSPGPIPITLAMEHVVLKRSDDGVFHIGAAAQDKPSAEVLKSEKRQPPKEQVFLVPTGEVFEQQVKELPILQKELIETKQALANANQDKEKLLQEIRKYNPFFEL
UniProt P18887, sequence (P18887 whole entry, looked up): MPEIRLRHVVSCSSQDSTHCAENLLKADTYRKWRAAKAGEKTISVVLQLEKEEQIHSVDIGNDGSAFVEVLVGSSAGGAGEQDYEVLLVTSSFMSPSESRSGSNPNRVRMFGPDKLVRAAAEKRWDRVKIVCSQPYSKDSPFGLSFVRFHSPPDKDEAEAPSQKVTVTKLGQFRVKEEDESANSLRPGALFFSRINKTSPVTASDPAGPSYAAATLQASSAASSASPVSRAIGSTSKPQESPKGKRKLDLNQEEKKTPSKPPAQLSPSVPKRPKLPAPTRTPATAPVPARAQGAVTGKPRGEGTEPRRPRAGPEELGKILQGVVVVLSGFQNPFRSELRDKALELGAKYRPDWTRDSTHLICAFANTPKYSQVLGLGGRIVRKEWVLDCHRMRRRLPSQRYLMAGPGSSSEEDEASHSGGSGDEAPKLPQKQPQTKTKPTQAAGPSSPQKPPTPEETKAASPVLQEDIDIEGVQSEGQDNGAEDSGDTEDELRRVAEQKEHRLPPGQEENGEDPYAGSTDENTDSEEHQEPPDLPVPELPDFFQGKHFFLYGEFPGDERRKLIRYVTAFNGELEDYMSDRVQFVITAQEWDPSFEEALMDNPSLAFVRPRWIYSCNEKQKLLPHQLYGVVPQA

| Target | log2 fold change [1] | log2 fold change (crizotinib) | log2 fold change [2] | log2 fold change [3] | log2 fold change (duvelisib) | log2 fold change (gandotinib) | log2 fold change (tozasertib) | log2 fold change [4] | log2 fold change (doramapimod) | log2 fold change (ispinesib) | log2 fold change (bafetinib) | log2 fold change [5] | log2 fold change (nilotinib) | log2 fold change [6] | log2 fold change (dasatinib) | log2 fold change [7] | log2 fold change [8] | log2 fold change [9] | log2 fold change (tipifarnib) | log2 fold change (mubritinib) |
| --- | --- | --- | --- | --- | --- | --- | --- | --- | --- | --- | --- | --- | --- | --- | --- | --- | --- | --- | --- | --- |
| VPS41 (UniProt P49754) | 0.003 | -0.213 | -0.009 | 0.03 | 0.008 | -0.117 | 0.01 | 0.046 | 0.034 | -0.138 | -0.134 | 0.034 | -0.012 | -0.039 | -0.094 | -0.03 | 0 | 0.013 | -0.084 | 0.08 |
| TMEM120A (UniProt Q9BXJ8) | -0.137 | 0.096 | 0.175 | -0.11 | -0.009 | -0.125 | -0.01 | -0.055 | -0.077 | 0.033 | 0.454 (active) | -0.054 | -0.009 | -0.038 | 0.046 | -0.09 | 0.053 | 0.057 | 0.011 | 0.048 |
| TMEM161A (UniProt Q9NX61) | -0.038 | -0.026 | -0.006 | 0.001 | -0.032 | -0.156 | -0.145 | 0.051 | -0.023 | -0.251 | -0.156 | 0.043 | -0.157 | 0.023 | -0.09 | -0.021 | -0.05 | -0.025 | -0.165 | 0.027 |
| TOP2A isoform 4 (UniProt P11388) | -0.071 | -0.157 | -0.337 | 0.559 | -0.185 | 0.158 | -0.025 | 0.015 | 0.362 | -0.376 | 0.308 | 0.092 | -0.119 | 0.033 | 0.102 | -0.11 | -0.29 | -0.324 | 0.104 | -0.292 |
| TYW1 (UniProt Q9NV66) | 0.038 | 0.143 | 0.032 | 0.053 | 0.035 | -0.004 | 0.037 | 0.021 | 0.008 | 0.179 | -0.003 | 0.033 | -0.107 | -0.005 | 0.015 | 0.04 | -0.001 | -0.085 | -0.041 | -0.075 |
| UBXN10 (UniProt Q96LJ8) | -0.03 | -0.121 | -0.091 | -0.09 | -0.017 | 0.161 | -0.122 | -0.008 | -0.014 | -0.124 | 0.002 | -0.266 | -0.085 | 0.141 | -0.032 | -0.098 | -0.075 | 0.021 | 0.01 | 0.067 |
| XPNPEP3 (UniProt Q9NQH7) | 0.06 | -0.013 | 0.011 | -0.001 | 0.059 | -0.033 | -0.034 | 0.034 | 0.065 | -0.046 | -0.06 | 0.008 | -0.034 | 0.027 | 0.021 | -0.041 | 0.092 | -0.031 | -0.065 | 0.02 |
| XRCC5 (UniProt P13010) | 0.037 | -0.086 | 0.047 | 0.077 | -0.017 | -0.001 | 0.177 | 0.179 | 0.064 | -0.16 | 0.083 | 0.07 | -0.12 | -0.405 | -0.118 | -0.243 | 0.105 | 0.123 | -0.082 | -0.014 |
| UBAP1 isoform 4 (UniProt Q9NZ09) | -0.003 | -0.008 | 0.07 | 0.023 | 0.052 | 0.009 | 0.399 | 0.082 | 0.044 | -0.046 | -0.026 | -0.022 | -0.082 | -0.15 | -0.086 | 0.009 | 0.015 | -0.015 | -0.131 | 0.084 |
| TRABD (UniProt Q9H4I3) | -0.041 | 0.174 | 0.097 | -0.062 |  | 0.059 | 0.009 |  | 0.025 | 0.597 (active) | 0.202 | -0.038 | 0.185 | 0.02 |  | -0.093 | 0.145 | -0.013 | 0.012 | -0.032 |
| TSG101 (UniProt Q99816) | 0.035 | -0.094 | 0.082 | -0.054 | 0.019 | -0.024 | 0.032 | 0.018 | 0.009 | -0.037 | -0.096 | -0.034 | -0.014 | -0.081 | -0.092 | -0.007 | 0.033 | -0.024 | -0.033 | 0.052 |
| UBE3B (UniProt Q7Z3V4) | 0.106 | -0.133 | 0.254 | -0.108 | 0.141 |  | -0.109 | 0.021 | -0.055 | 0.178 | -0.134 |  | 0.072 | 0.03 | -0.028 | 0.116 | -0.062 | 0.103 | -0.112 |  |
| TMEM9 (UniProt Q9P0T7) | -0.026 | -0.026 | 0.029 | -0.197 | -0.012 | -0.026 | -0.049 | 0.014 | 0.048 | -0.093 | 0.028 | -0.048 | -0.017 | -0.022 | -0.087 | -0.037 | 0.057 | -0.007 | -0.068 | 0.025 |
| XRCC1 (UniProt P18887) | 0 | 0.093 | 0.087 | 0.049 | 0.133 | -0.019 | -0.235 | -0.132 | -0.101 | 0.062 |  | 0.019 |  |  | 0 |  | 0.123 | 0.063 |  |  |
| WARS1 (UniProt G3V5U1) | 0.092 | 0.09 | -0.282 |  |  |  |  |  | -0.299 |  | -0.569 |  |  |  |  |  |  |  |  | -0.161 |
| TOM1 (UniProt O60784) | -0.04 | -0.054 | -0.05 |  |  | -0.018 | 0.044 |  | 0.052 |  | -0.288 | -0.105 |  |  |  |  |  |  |  | -0.222 |
| UCHL5 isoform 3 (UniProt Q9Y5K5) | 0.039 | -0.458 | 0.058 | -0.05 |  |  | 0.219 |  | -0.067 | 0.02 | 0.151 |  | -0.104 | 0.076 |  | -0.08 | -0.052 | -0.064 | -0.085 | 0.049 |
| UHRF1BP1 (UniProt Q6BDS2) | 0.003 | 0.086 | 0.001 | -0.009 | 0.124 | -0.004 | -0.014 | -0.014 | 0.014 | 0.12 | 0.042 | 0.015 | 0.138 | 0.003 | 0.044 | -0.023 | 0.045 | 0.021 | -0.005 | 0.028 |
